Results from ChEMBL document CHEMBL1857833, “Screening and optimization of specific chemical series against human African Trypanosomiasis (HAT)”.
Where “and” joins values, the source holds several entries; their conditions need not be identical. Equal values may be shown once. Hit rate of the full screen: of about 4,400 compounds, about 390 (8.9%) showed an effect of 50% or more. The list comes from a sample in which strong results are over-represented; it also holds similar structures and randomly drawn compounds.

test system: Trypanosoma brucei; assay: DNDI: Inhibition of Human African Trypanosomiasis, SBRI 427, in vitro at 2 ug.mL-1; type: functional

SMILES	% inhibition
CC(C)(C)CN/C(=N\O)c1ccnc(Oc2ccc(F)c(Cl)c2)c1	96%
Cc1ccc(/C(=N/O)NC2CCCCC2)c(Oc2cc(Cl)ccc2Cl)n1	97%
CC1CCc2ccccc2N1/C(=N\O)c1ccc(Oc2cccc3c2OC(C)(C)C3)nc1 (configuration not stated)	10%
CC(C)c1ccc(Oc2ncccc2/C(=N/O)NCc2ccncc2)cc1	1%
CCC(NCc1coc(-c2ccc(Cl)cc2Cl)n1)c1ccccc1 (configuration not stated)	5% and 14%
C#CC1(NCc2coc(-c3cccc(F)c3)n2)CCCCC1	18%
Cc1ccc2cccc(Oc3ccc(/C(=N/O)Nc4ccc(C(C)C)cc4)cn3)c2n1	8%
COc1ccc(N(C)Cc2coc(-c3ccc(F)cc3)n2)cc1	-2%
Cc1ccc(Oc2ncccc2/C(=N/O)N2CC=CCC2)c2c1CCC2	14%
CC(C)c1ccc(COc2ncccc2/C(=N/O)NC2CCCC2)cc1	21%
Cc1ccc(CCNCc2coc(-c3ccc(Cl)cc3Cl)n2)cc1	-7%
O/N=C(/c1cccnc1OCc1ccccc1)N1CCSCC1	13%
Cc1ccc(/C(=N/O)N(C)Cc2ccco2)c(Oc2cccc3c2CCCC3)n1	-8%
Cc1cn(Cc2coc(-c3cccc(F)c3)n2)c(C)n1	5%
Cc1ccc(/C(=N/O)N(C)Cc2ccco2)c(Oc2cccc(F)c2)n1	22%
CN(CCc1ccccc1)Cc1coc(-c2ccc(Cl)cc2Cl)n1	11%
CSc1ccc(Oc2nc(C)ccc2/C(=N/O)NC2CCCC2)cc1C	88%
CCCN(Cc1coc(-c2cc(OC)c(OC)c(OC)c2)n1)c1ccccc1	1%
CCOc1cccc(Oc2ncccc2/C(N)=N/O)c1	10%
O/N=C(/c1cccnc1Oc1ccc(F)c(Cl)c1)N1CCN(c2ccc(F)cc2)CC1	-10%
CCCCNCc1coc(-c2ccccc2)n1	20%
Cc1cc(C)cc(Oc2ccc(/C(=N/O)N3CCN(c4ccccc4)CC3)cn2)c1	9%

SMILES	% inhibition
O/N=C(/c1cccnc1OC1CCC1)N1CCN(c2ccc(F)cc2)CC1	7%
Cc1cccc(CNCc2coc(-c3ccccc3Br)n2)c1	-1%
CCOc1ccccc1CNCc1coc(-c2ccc(OC)cc2)n1	-13%
Cc1cccc(Oc2ncccc2/C(=N/O)NCc2cccs2)c1C	3%
Cc1ccc(/C(=N/O)NCC2CCCO2)c(Oc2cc(Cl)ccc2Cl)n1 (configuration not stated)	85%
COc1cc(CN(C)Cc2coc(-c3cccc4ccccc34)n2)cc(OC)c1OC	-3%
Cc1cc(C)cc(CN/C(=N\O)c2cccnc2OCC(C)C)c1	92%
c1csc(-c2nc(CNCCN3CCOCC3)co2)c1	-8%
CCOc1ccc(Oc2ccc(/C(N)=N/O)cn2)cc1	10%
Cc1ccc(/C(=N/O)NC2CCc3ccccc32)c(Oc2cc(Cl)ccc2Cl)n1 (configuration not stated)	-38%
Cc1ccc(/C(=N/O)N2C(C)CCCC2C)c(Oc2ccc(F)cc2)n1 (configuration not stated)	28%
O/N=C(\NCc1ccccc1)c1ccc(Oc2cc(Cl)ccc2Cl)nc1	31%
CN(Cc1coc(-c2cccc3ccccc23)n1)C(C)(C)C	7%
CCC(C)(C)N/C(=N\O)c1ccc(C)nc1Oc1ccc(Cl)cc1	-12%
CC(C)COc1ncccc1/C(=N/O)Nc1ccc(C(C)C)cc1	2%
COc1cccc(Oc2ccc(/C(=N/O)NCc3cccs3)cn2)c1	2%
COc1ccc(Oc2nc(C)ccc2/C(=N/O)NC2CCC2)cc1	-19%
CCCCNCc1coc(-c2ccc(C(C)(C)C)cc2)n1	99%
CCCN(Cc1coc(-c2cccc(F)c2)n1)C(C)CC (configuration not stated)	-4%
CCOc1ccccc1-c1nc(CNCc2ccc(C)o2)co1	18%
COCCN(/C(=N\O)c1ccc(Oc2ccc(C)cc2C)nc1)C(C)C	5%
O/N=C(\NCc1c(F)cccc1F)c1cccnc1OCc1ccccc1	23%

SMILES	% inhibition
Cc1ccc(Oc2cc(/C(=N/O)NCc3ccccc3C)ccn2)c(C)c1	42%
CC1CCC(N/C(=N\O)c2ccc(Oc3ccc(F)cc3)nc2)CC1 (configuration not stated)	16%
CCC(CC)N/C(=N\O)c1cccnc1Oc1c(F)cccc1F	99%
Cc1ccc(/C(=N/O)N2CCCc3ccccc32)c(Oc2ccc3ccccc3c2)n1	15%
COc1ccc(Oc2ncccc2/C(=N/O)NCc2cc(C)cc(C)c2)cc1	79%
N/C(=N\O)c1cccnc1OCC1CCCCC1	13%
CC(CNCc1coc(-c2ccccc2Cl)n1)c1ccccc1 (configuration not stated)	-5%
O/N=C(\NCc1ccncc1)c1ccnc(Oc2ccc(Cl)cc2)c1	20%
CC1CCC(C)N1/C(=N\O)c1cccnc1Oc1ccc(-n2cncn2)cc1 (configuration not stated)	9%
Cc1cc(N)nn1Cc1coc(-c2ccc(F)cc2)n1	12%
CSc1ccc(Oc2nc(C)ccc2/C(=N/O)NC(C)C)cc1	-8%
Cc1cc(C)cc(Oc2ccc(/C(=N/O)n3cnc(C)c3)cn2)c1	1%
C[C@@H]1C(NCc2coc(-c3cccs3)n2)C[C@H]2C[C@@H]1C2(C)C (some centres not stated)	62%
O=C(c1ccco1)N1CCN(Cc2coc(-c3ccccc3F)n2)CC1	4%
CC(c1ccccc1)N(C)Cc1coc(-c2ccc(C(F)(F)F)cc2)n1 (configuration not stated)	7% and -11%
Cc1cccc(-c2nc(Cn3nc(N)cc3C)co2)c1	9%
Cc1ccccc1CN/C(=N\O)c1cccnc1OCC(C)C	11%
Cc1ccc(/C(=N/O)NC2CCC(C)CC2)c(Oc2c(F)c(F)cc(F)c2F)n1 (configuration not stated)	22%
CC(C)c1ccc(N/C(=N\O)c2cccnc2OCc2ccccc2F)cc1	-12%
O/N=C(/c1ccc(Oc2cccc3c2CCCC3)nc1)N1CCSCC1	21%
C[C@@H]1C(NCc2coc(-c3cccc4ccccc34)n2)C[C@H]2C[C@@H]1C2(C)C (some centres not stated)	95%
CC1CCC(C)N1/C(=N\O)c1ccc(Oc2ccc3ccccc3c2)nc1 (configuration not stated)	99%

SMILES	% inhibition
CCOc1ccccc1-c1nc(CN2CCN(c3ccc(C)cc3C)CC2)co1	7%
COc1ccc(NCc2coc(-c3ccc(OC)cc3)n2)cc1	9%
CN(Cc1ccco1)/C(=N\O)c1cccnc1Oc1ccc(Cl)cc1	4%
CN(Cc1ccccc1)Cc1coc(-c2cccc3ccccc23)n1	-2%
Cc1ccc(-c2nc(CN3CC[C@H]4CCCC[C@@H]4C3)co2)cc1	25%
COc1cccc(-c2nc(Cn3ccnc3C(C)C)co2)c1	5%
Cc1cccc(Oc2ncccc2/C(=N/O)NCc2ccncc2)c1C	5%
Brc1ccc(-c2nc(CNCCCn3ccnc3)co2)cc1	56%
CC(C)c1ccc(Oc2ncccc2/C(=N/O)NCC2CCCO2)cc1 (configuration not stated)	98%
Oc1ccc(-c2nc(CN(Cc3ccccc3)c3ccccc3)co2)cc1	11%
COc1cccc(-c2nc(CN(C)CCc3ccccc3)co2)c1	1%
COc1ccc(Oc2nc(C)ccc2/C(N)=N/O)cc1	9%
COc1cccc(-c2nc(Cn3cnc(-c4ccccc4)c3)co2)c1	-15%
C=COCCCNCc1coc(-c2ccc(C(C)(C)C)cc2)n1	53%
O/N=C(\NCC1CCCO1)c1ccc(Oc2ccc3oc4ccccc4c3c2)nc1 (configuration not stated)	-8%
Cn1nc(C(C)(C)C)cc1NCc1coc(-c2ccc(C(C)(C)C)cc2)n1	-5%
Cc1ccc(/C(=N/O)NCC2CCCCC2)c(Oc2cc(Cl)ccc2Cl)n1	51%
CSCCN/C(=N\O)c1cccnc1OCC(C)C	-5%
Cc1ccc(Oc2nc(C)ccc2/C(=N/O)NCc2c(F)cccc2F)c(C)c1	-3%
CC1CC(C)CN(/C(=N\O)c2ccnc(Oc3ccc(F)c(F)c3)c2)C1 (configuration not stated)	5%
CCOc1ccccc1-c1nc(CNCc2cc(OC)c(OC)c(OC)c2)co1	8%
Cc1ccc(-c2nc(CNC3CCN(Cc4ccccc4)C3)co2)cc1 (configuration not stated)	17%

SMILES	% inhibition
Cc1ccc(N2CCN(Cc3coc(-c4ccccc4F)n3)CC2)c(C)c1	-17%
Cc1ccc(/C(=N/O)NC2CC(C)CC(C)(C)C2)c(OCc2ccccn2)n1 (configuration not stated)	56%
CSc1ccc(Oc2ncccc2/C(=N/O)NCc2cccnc2)cc1C	10%
O/N=C(\NCCN1CCOCC1)c1ccc(Oc2cc(Cl)ccc2Cl)nc1	34%
Cc1ccc(/C(=N/O)N2CCCCCC2)c(OCc2ccccn2)n1	28%
COc1ccc(Oc2cc(/C(=N/O)Nc3ccccc3)ccn2)cc1	15%
CSc1ccc(Oc2cc(/C(=N/O)N3CC(C)CC(C)C3)ccn2)cc1 (configuration not stated)	18%
CCOc1ccc(Oc2cc(/C(=N/O)NC3CCCC3)ccn2)cc1	53%
O/N=C(\NC1CCCC1)c1ccnc(Oc2ccc(Cl)cc2)c1	93%
CCOc1ccc(-c2nc(CNc3ccnn3CC)co2)cc1	-10%
Cc1cccc(Oc2nc(C)ccc2/C(=N/O)NC2CCCC2)c1	11%
Cc1ccc(/C(=N/O)N(C)Cc2ccco2)c(Oc2cc(Cl)ccc2Cl)n1	13%
CCOc1ccccc1CN/C(=N\O)c1ccc(C)nc1Oc1ccc(SC)c(C)c1	-24%
CC(C)c1cccc(Oc2cc(/C(=N/O)N3CCC4CCCCC4C3)ccn2)c1 (configuration not stated)	9%
COCC(C)N/C(=N\O)c1ccnc(Oc2cccc(C(C)C)c2)c1 (configuration not stated)	71%
CC(=O)c1ccc(N2CCN(Cc3coc(-c4ccccc4Cl)n3)CC2)cc1	-7%
Cc1ccc(/C(=N/O)Nc2ccc(C(C)C)cc2)c(Oc2cc(Cl)ccc2Cl)n1	14%
CCC1CCCCN1Cc1coc(-c2ccccc2Cl)n1 (configuration not stated)	-10%
O/N=C(\NCC1CCCCC1)c1ccc(Oc2cccc3ccccc23)nc1	24%
